Drawing on PubChem BioAssay, this text covers z-score for 16 molecules.

Calls of active or inactive are those of the source.

Assay [1] can be described thus: compound effects on lung adenocarcinoma cell viability – A549, calcein-AM fluorescence, 48 h, basal, profiling panel (AID 1162). The note with it: higher = more signal.
Assay [2] in a line: compound effects on differentiated 3T3-L1 adipocyte viability – cell-based, 3T3-L1 adipocytes, calcein-AM fluorescence, 48 h, basal, profiling panel (AID 1163). The note with it: 3T3-L1 adipocytes viability, higher = more signal.
Assay [3] can be described thus: compound effects on hepatocellular carcinoma cell viability – HepG2, calcein-AM fluorescence, 48 h, basal, profiling panel (AID 1164). The note with it: higher = more signal.
The nature of assay [4]: compound effects on multiple myeloma cell viability – MM1S, calcein-AM fluorescence, 48 h, basal, profiling panel (AID 1165).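 Further: viability of MM1S multiple myeloma cells under basal unstimulated conditions.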 The note with it: higher = more signal.
A short description of assay [5]: calcein-AM signal in unstimulated myeloma cells – cell-based, calcein-AM fluorescence, 48 h, PK04 Diversity Set, profiling panel (AID 1166).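 Further: cells grown under basal conditions without added stimulus.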 The note with it: RPMI8226 myeloma viability, higher = more signal.
Assay [6] in a line: JC-1 mitochondrial signal, unstimulated HepG2 cells – cell-based, JC-1 fluorescence, 24 h, 100 nL compound, profiling panel (AID 1167). The note with it: HepG2 mitochondrial potential, higher = more signal.
Assay [7] is described as follows: JC-1 mitochondrial signal, unstimulated adipocytes – cell-based, JC-1 fluorescence, 3T3-L1 adipocytes, 24 h, 100 nL compound, profiling panel (AID 1168). The note with it: JC-1 mitochondrial fluorescence, higher = more signal, called active from +8 up or from −8 down.
A short description of assay [8]: JC-1 mitochondrial signal, unstimulated myeloma cells – cell-based, JC-1 fluorescence, RPMI8226, 24 h, 100 nL compound, profiling panel (AID 1169). The note with it: JC-1 mitochondrial potential fluorescence, higher = more signal.
Assay [9] is described as follows: JC-1 mitochondrial signal, unstimulated MM1S myeloma – cell-based, JC-1 fluorescence, 24 h, 100 nL compound, profiling panel (AID 1170). The note with it: MM1S mitochondrial potential, higher = more signal.
The nature of assay [10]: resazurin metabolic signal in A549 cells – cell-based, resazurin fluorescence, 24 h, PK04 Diversity Set, profiling panel (AID 1171). The note with it: A549 viability, higher = more signal, called active from +8 up or from −8 down.
Further: test concentration not given here.

`Cc1ccc(S(=O)(=O)N2[C@@H](c3ccccc3)C(C(=O)O)=CC[C@H]2c2ccc(F)cc2)cc1`: the z-score in assay [1] is -0.996; in assay [2] it was 0.31; in assay [3], -0.73; in assay [4] it was 0.102; in assay [5], -0.296; in [6] it was -0.699. Besides, the z-score was 0.2 (inactive) in assay [7], 0.597 in assay [8], -1.09 in [9] and 0.649 (inactive) in assay [10].
As to `CN(C)CCCC[C@@H]1NC(=O)[C@H]2C[C@@H](C(=O)NCCCCCCNC(=O)CS)[C@@H](c3cccc(OCCO)c3)N2C1=O`, the z-score in [1] is -0.234; in [2], -0.288; in assay [3] it was -0.384; in assay [4], -0.315; in assay [5], -0.357; in assay [6], -1.27. Also, the z-score in assay [7] is -0.0363 (inactive); in assay [8], 0.503; in assay [9], -0.177; in assay [10], 0.0246 (inactive).
Take `COC(=O)C(CC#Cc1ccc2c(c1)[C@]1(C(=O)N2)[C@H](C(N)=O)[C@H]2C(=O)O[C@H](c3ccccc3)[C@H](c3ccccc3)N2[C@@H]1c1ccccc1OCCO)C(=O)OC`: the z-score in [1] was -0.782; in assay [2], -0.436; in assay [3], -4.23; in [4], -3.4; in [5], -4.62; in assay [6] it was -0.82. Also, the z-score is 4.3 (inactive) in [7], -1.18 in assay [8], -2.2 in assay [9] and -2.83 (inactive) in assay [10].
Consider `[N-]=[N+]=Nc1ccccc1C[C@@]1(C(=O)NCc2ccccc2)N=C(c2ccc(OCCCO)cc2)O[C@@H]1c1ccccc1`, for which the z-score in assay [1] was -1.36; in assay [2], 0.902; in [3], -1.78; in assay [4] it was -2.51; in [5], -3.76; in assay [6], 1.45. In addition, the z-score in assay [7] was -0.739 (inactive); in assay [8], -1.3; in assay [9], -0.738; in assay [10], 0.808 (inactive).
Regarding `COCCOC(=O)N1C(=O)[C@@]2(c3cc(C#CCNC(N)=O)ccc31)[C@H](C(=O)Nc1nc3ccccc3s1)[C@H]1C(=O)O[C@H](c3ccccc3)[C@H](c3ccccc3)N1[C@@H]2c1ccc(O)cc1`, the z-score in assay [1] was -0.277; in assay [2], -0.133; in assay [3] it was -0.287; in assay [4], -1.19; in assay [5] it was 0.258; in assay [6] it was -3.96. In addition, the z-score in [7] is -2.98 (inactive); in [8], -0.776; in assay [9], -1.14; in [10] it was 0.14 (inactive).
In the case of `CC[C@@H](O[Si](C#C[Si](C(C)C)(C(C)C)C(C)C)(C(C)C)C(C)C)c1cn([C@H](CO)Cc2ccccc2)nn1`, the z-score in assay [1] was -0.28; in assay [2], -1.04; in assay [3], 0.928; in assay [4] it was 0.297; in assay [5], 0.944; in assay [6], 0.74. The z-score in [7] is -0.123 (inactive); in [8], -0.0761; in assay [9], -0.757; in [10], 0.194 (inactive).
With `C[C@]12C(=O)N(CCO)[C@@H]3C(=O)N(c4ccc(Cl)cc4)CC=CC31O[C@@H]1/C=C\CCCOC(=O)C12` (stereo not given in full), the z-score in assay [1] is 0.614; in [2], 1.38; in assay [3], 0.488; in assay [4], 0.971; in assay [5] it was -0.966; in assay [6], -0.646. For the same molecule, the z-score is -0.766 (inactive) in assay [7], -0.129 in assay [8], 1.61 in assay [9] and -1.3 (inactive) in [10].
On to `C=C(COC)C(=O)CC[C@H](OC(C)=O)c1ccc(CO)o1`, for which the z-score in assay [1] was 0.0053; in assay [2], 0.972; in assay [3], -0.582; in assay [4], 0.657; in assay [5] it was 1.76; in assay [6], 0.378. Moreover, the z-score in assay [7] was -0.587 (inactive); in [8], -0.563; in assay [9] it was -0.434; in [10] it was 0.642 (inactive).
In the case of `C[N+](C)(C)CCCC[C@@H]1NC(=O)[C@H]2C[C@@H](C(=O)NCCCCCN)[C@@H](c3ccc(O)cc3)N2C1=O`, the z-score was 2.02 in [1]; 0.727 in assay [2]; -0.224 in assay [3]; -1.68 in assay [4]; -0.145 in assay [5]; 1.66 in assay [6]. In addition, the z-score in [7] was -0.359 (inactive); in assay [8], 0.144; in [9], -0.292; in assay [10] it was 0.78 (inactive).
`C=C(C)C1CN([C@H](CO)c2ccccc2)C(=O)/C1=C\c1ccccc1` (stereo not given in full): the z-score in [1] is -0.121; in [2], 1.55; in [3] it was 0.0701; in [4] it was -0.313; in assay [5], -1.89; in [6] it was -1.11. The z-score was 0.0548 (inactive) in assay [7], 0.354 in [8], -1.06 in assay [9] and -0.846 (inactive) in assay [10].
For the molecule `COc1c(C)cc(-c2cc3c(c(CCc4ccccc4)n2)[Si](C(C)C)(C(C)C)O[C@H]3c2ccccc2)cc1C`, the z-score in assay [1] was -0.216; in assay [2], -0.945; in assay [3], 0.297; in assay [4], -3.19; in assay [5], -3.11; in assay [6] it was -2.39. The z-score is -0.729 (inactive) in assay [7], -1.04 in assay [8], -1.24 in assay [9] and 0.453 (inactive) in [10].
As to `COC(=O)[C@@]1(Cc2ccc(F)cc2)[C@H]2c3cc(C(=O)N4CCCC4)n(CCSCCO)c3C[C@H]2CN1C(=O)c1ccccc1`, the z-score is -0.354 in assay [1]; 0.75 in [2]; 0.706 in assay [3]; -1.58 in assay [4]; -0.118 in assay [5]; 1.3 in [6]. The z-score is -1.3 (inactive) in assay [7], -0.00907 in assay [8], -0.303 in [9] and -0.294 (inactive) in assay [10].
Turning to `C=CC[C@]1(C(N)=O)N=C(c2ccc(OCCCO)cc2)O[C@H]1c1ccccc1N=[N+]=[N-]`, the z-score is 0.772 in assay [1]; 0.46 in assay [2]; 1.49 in [3]; -1.04 in assay [4]; 0.656 in assay [5]; 0.462 in assay [6]. The z-score in assay [7] is 0.903 (inactive); in assay [8] it was -0.514; in assay [9], -0.747; in assay [10], -0.752 (inactive).
For the molecule `COC(=O)[C@@]1(Cc2ccc(F)cc2)[C@H]2c3cc(C(=O)N(C)C)n(Cc4ccsc4Br)c3C[C@H]2CN1C(=O)c1ccccc1`, the z-score in [1] was -0.981; in assay [2], -0.291; in assay [3] it was 0.191; in assay [4], -0.766; in assay [5] it was -0.985; in assay [6], 2.64. The z-score in assay [7] was 0.18 (inactive); in assay [8], 0.415; in [9], -1.17; in assay [10], -0.836 (inactive).
As to `CCOC(=O)C[C@H]1[C@H](OC(=O)c2ccccc2-c2ccccc2)[C@@H](NC(=O)CC(C)C)c2cc(OCCCO)ccc2N1C(=O)c1ccccc1`, the z-score in [1] is 0.682; in assay [2] it was 1.32; in [3], -0.177; in [4] it was -0.271; in [5] it was 0.107; in assay [6], 2.01. Further, the z-score is 0.197 (inactive) in assay [7], -0.986 in [8], -0.0327 in assay [9] and 1.65 (inactive) in [10].
For `CCOC(=O)C1=CC[C@@H](c2ccccc2)N(S(=O)(=O)c2ccc(C)cc2)[C@@H]1C#N`, the z-score is 0.25 in assay [1]; -0.415 in [2]; 0.278 in assay [3]; -3.21 in assay [4]; -2.77 in [5]; 0.43 in assay [6]. Also, the z-score in assay [7] is 0.726 (inactive); in assay [8] it was -0.791; in assay [9] it was -2.41; in assay [10], 0.433 (inactive).
